Source: PMC12864922, “TDP-43 directly inhibits mRNA accumulation in neurites through modulation of mRNA stability”
Over roughly 9,900 sequences, “r (bound/input frequency ratio)” has its median near 0.7; the highest 2% begin near 6.5. The list comes from a sample in which the highest values are over-represented; it also holds similar and randomly drawn sequences.

B1: ENSMUSG00000029636.13|Wasf3 (ssRNA)
RNA: GGGAGUUCUACAGUCCGACGAUCGCUUCGAUAUCCGCAUGCUAGUUUGAUGAGAAUGACUGGUCUGACUGAGGCACAAGGGCCAGGCGACCAGUGGACAGCCAGGGCCCCAUAUGCAAGUGUGUUAGGAGCUCCUGUGCUCUCUGCACCCUCACAGUGGUAUUUCCCUGUAGCUUUAGUCCCUUUUGUAUUAACAGUGUGAUUUGCUUCUGCACAUCCUUCUGGAUUUGUUGAGUAUUUACUGUGUAAUACUUAAGUGCCACAGAACACAGCACACCGUGCUGCACACCAGGAAACUCGCAGUCUCUUGCGGUCGCACUAGUGUGGAAUUCUCGGGUGUCAAGG
B2: ENSMUSG00000061578.1299|Ksr2 (ssRNA)
RNA: GGGAGUUCUACAGUCCGACGAUCGCUUCGAUAUCCGCAUGCUACGUGUUGCUGGGUCCCAGGGGAUUGGCUGUAGUUAAUUAAAAGCACCUGUCUCUGUCAUCUCUGCACCCAACUGAAUCUCCCACCCUCAAGUGUACCUCUCAGGAUAUCCCCAGGCACACGAAGAUGGAAUGGAAAGCCAGUGGGUAUCUCCCACCCACUUAGAUGCUGAUGGCCUGGGACUAUAAACAGGGACAGUUGGGUCUCCUAAGGAAUAGCUUCCAGGUCCAGGAUGCUGGCAUCUCCCAGAGAGAACUCCAUCCUCUUGCGGUCGCACUAGUGUGGAAUUCUCGGGUGUCAAGG
B3: ENSMUSG00000090935.112|Synj2bp (ssRNA)
RNA: GGGAGUUCUACAGUCCGACGAUCGCUUCGAUAUCCGCAUGCUAGUUCCUGUAGCUAUGGUGCUGCUACCAGUGUUUGCCCUCACCAUGGUAGCAGUUUGGGCCUUCGUGAGAUACCGAAAGCAGCUUUGAAAUGCUUGCUGUCUUCCAGUGUGUCCAAUGAACUCUCUCUCUCACUCACCAUCUCUGACAUCCUCCCAUAUUCUUUCUCCUCCACAUAGCCAAUACAAGAUUUAAAGUGACUGCUUAUCACCCAAAACCCUGCUAUUCAAAAUCUCCUAUUCUAAUGGAAGAGUACAGGGGUUCUCUUGCGGUCGCACUAGUGUGGAAUUCUCGGGUGUCAAGG
B4: ENSMUSG00000034801.219|Sos2|230:238 (ssRNA)
RNA: GGGAGUUCUACAGUCCGACGAUCGCUUCGAUAUCCGCAUGCUAUCUGCUAUUUGACUAAUUUGUAAGUCUGGAACAAAAGUGUCUUAUGGCAUAAGAACCAACUGCCAUUGUCAAACCUAUUAACUGUCUUUAAUCUCGUGUUAACUGAAAUUUUUGAAAAGUUUUUCCAGAUUAGUAAUAUUUAAACAGAAAAUACUUUAAAAAGCUUUAUUAAAUUUUUUAAUCAGGAUAAAGCUUUGCCAUUUGGAUACUAUCAUUCAAAGUGAUCAAGCAUACAUACUUAUGCUGAUAGUGCAGUAGCACUCUUGCGGUCGCACUAGUGUGGAAUUCUCGGGUGUCAAGG

What follows are binders tested against TDP-43 (Homo sapiens, UniProt Q13148 1-414) (assay: RNA Bind-n-Seq with designed 260-mer pool; 25 mM Tris-HCl, 150 mM KCl, 3 mM MgCl2, BSA (printed 500 mg/mL), 20 units/mL SUPERase IN; pH not stated; 500 nM RNA pool, 1 h, 4 C; TDP-43 5, 50, 500 nM; high values mean tight binding). Settings: protein: recombinant; tags: SBP (GST cleaved off with PreScission; pGEX-GST-SBP).
Sequence of TDP-43 (Q13148 whole entry): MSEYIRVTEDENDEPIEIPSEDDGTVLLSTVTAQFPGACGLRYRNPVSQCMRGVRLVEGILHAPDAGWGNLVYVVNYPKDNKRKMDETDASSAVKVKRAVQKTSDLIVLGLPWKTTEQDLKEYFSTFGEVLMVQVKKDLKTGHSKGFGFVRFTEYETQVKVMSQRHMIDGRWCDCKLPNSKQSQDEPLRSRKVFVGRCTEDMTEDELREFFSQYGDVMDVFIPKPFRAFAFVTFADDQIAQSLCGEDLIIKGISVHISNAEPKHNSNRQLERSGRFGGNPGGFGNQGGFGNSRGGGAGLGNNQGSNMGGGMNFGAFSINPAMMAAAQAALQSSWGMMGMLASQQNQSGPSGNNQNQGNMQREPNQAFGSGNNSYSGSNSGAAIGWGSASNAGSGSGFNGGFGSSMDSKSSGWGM
How it was run: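 Binding (R) is the ratio of each oligo's mapped-read-normalized abundance in the bound fraction to its abundance in the input. To obtain it, SBP-tagged recombinant TDP-43 (5, 50 or 500 nM) on streptavidin beads was incubated with 500 nM of an in vitro-transcribed 260-nt 3′ UTR oligo pool for 1 h at 4 °C in 25 mM Tris-HCl, 150 mM KCl, 3 mM MgCl2, BSA and SUPERase IN. The RNA retained after washing was released with biotin, then reverse transcribed, amplified by PCR and sequenced.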

| Binder | binding signal |
| --- | --- |
| B1 | 0.391 R (bound/input frequency ratio) |
| B2 | 0.299 R (bound/input frequency ratio) |
| B3 | 2.02 R (bound/input frequency ratio) |
| B4 | 0.0202 R (bound/input frequency ratio) |
